Compounds without any hit were thinned out: in the full panel of roughly 83,000, 20% have a hit.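 Interpretation: 100, growth as untreated; towards 0, rising growth inhibition; 0, no net growth; 0 to -100, cell death. Compounds scoring below 10 were considered active.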 Unmarked numbers belong to inactive results. Activity calls are given as the source filed them.
Columns and labels:
Assay in all cases: NCI-60 one-dose screen, 48 h (100 = growth as untreated, 0 = no growth, -100 = all killed)
Settings in all cases: 10 µM unless noted
RPMI-8226 leukemia = system: RPMI-8226 leukemia
OVCAR-8 ovarian = system: OVCAR-8 ovarian
OVCAR-5 ovarian = system: OVCAR-5 ovarian
SK-OV-3 ovarian = system: SK-OV-3 ovarian
IGROV1 ovarian = system: IGROV1 ovarian
OVCAR-3 ovarian = system: OVCAR-3 ovarian
HS 578T breast = system: HS 578T breast
NCI/ADR-RES ovarian = system: NCI/ADR-RES ovarian
OVCAR-4 ovarian = system: OVCAR-4 ovarian

| Structure (SMILES) | growth (RPMI-8226 leukemia) | growth (OVCAR-8 ovarian) | growth (OVCAR-5 ovarian) | growth (SK-OV-3 ovarian) | growth (IGROV1 ovarian) | growth (OVCAR-3 ovarian) | growth (HS 578T breast) | growth (NCI/ADR-RES ovarian) | growth (OVCAR-4 ovarian) |
| --- | --- | --- | --- | --- | --- | --- | --- | --- | --- |
| Cc1nc(N)nc(SCc2ccccc2)c1Br | 81.1% | 89.9% | 111% | 84.2% | 82.7% | 107% | 87.6% | 95.9% |  |
| CC1(C)N=C(N)N=C(N)N1c1ccc(F)c(C(F)(F)F)c1 | 50.4% | 8.44% (active) | 41.8% | 60.5% |  | 53.9% |  | 91.9% | 55.3% |
| CC1(C)N=C(N)N=C(N)N1c1ccc(OCC(=O)Nc2ccccc2)c(Cl)c1 | 34.5% | 21.9% | 49% | 57.3% |  | 56.7% | 97.7% | 102% | 46.1% |
| COc1ccc2c(c1)C(=O)/C(=C/c1cccc(OCC(=O)c3ccccc3)c1)O2 | -49.6% (active) | -29.9% (active) | 37.8% | 121% |  | -84.4% (active) | 52% | 65.1% | -55.1% (active) |
| CC[C@H]1[C@@H]2C=C[C@@H]3[C@H]4C/C=C\C(=O)NCCC[C@@H]5NC(=O)/C(=C(O)/C=C/[C@@H]4C[C@@H]3[C@H]2C[C@H]1C)C5=O | 6.24% (active) | -54.8% (active) | 41.6% | 1.98% (active) | -66.5% (active) | -94.7% (active) | -2.24% (active) | -57.2% (active) |  |
| CC(=O)N1N=C2N(Cc3ccccc3)C(=O)c3c(sc4c3CCCC4)N2C1c1cn(-c2ccccc2)nc1-c1ccc(Cl)cc1 (stereo not drawn) | 87.9% | 100% | 101% | 88% |  | 101% |  | 100% | 115% |
| O=C(Nc1ccccc1F)Nc1ccccc1Cl | 78.8% | 101% | 102% | 104% |  | 102% | 103% |  | 73% |
| O=C(NCCNc1nccc(-c2c(-c3cccc(O)c3)nc3sccn23)n1)c1cc(N2CCOCC2)cc(C(F)(F)F)c1 | 67% | 78.1% | 101% | 94% | 80.4% | 107% |  | 103% |  |
| Nc1nc2ccc(CNc3ccc(C(=O)NC(CC(=O)O)C(=O)O)cc3)cc2c(=O)[nH]1 (stereo not drawn) | 44.3% | 13.1% | 52.2% | 76.8% |  | 58.2% |  | 33% | 65.6% |
| CC(C)(C)NC(C1=CC(C)(C)c2ccccc2C1=O)c1ccccc1 (stereo not drawn) | -44.9% (active) | -47.9% (active) | -75% (active) | 29.2% |  | -92.5% (active) | 46.4% | -43.3% (active) | -52.9% (active) |
| COc1ccc2c(c1)nnn1c3ncccc3c(N=O)c21 | -56.2% (active) | -30.3% (active) | -0.558% (active) | 9.38% (active) |  | -91.3% (active) | -29.7% (active) | -8.17% (active) | 9.93% (active) |
| Clc1ccc(CN2COc3c(ccc4cccnc34)C2)cc1Cl | -19.3% (active) | -24% (active) | 5.97% (active) | 13.4% |  | -1.22% (active) |  |  | 11.6% |
| COc1ccc2c(c1)nnc1c3cccnc3[nH]c21 | -41.9% (active) | 3.13% (active) | 36.1% | 19% |  | -51.1% (active) | -24.5% (active) | 13.8% | 14.8% |
| O=C1CN(CCN2CC(=O)NC(=O)C2)CC(=O)N1 | 88.1% | 103% | 93.2% | 102% |  | 113% | 102% | 99.9% | 96.1% |
| CC(=O)c1ccc2c(c1)C1C=CCC1[C@H](c1cc3c(cc1Br)OCO3)N2 (stereo partly drawn) | 9.1% (active) | 16.8% | 34.7% | 34.2% |  | 8.44% (active) | 7.06% (active) | 10.8% | 56.1% |
| c1coc(CSc2ncnc3nc[nH]c23)c1 | 107% | 90.3% | 103% | 95.7% | 97.1% | 107% | 106% | 106% |  |
| CCCCn1c(-c2cccc(OC)c2)nc2cc(OC)c(OC)cc2c1=O | 58.9% | 118% | 101% | 119% | 89.2% | 113% | 104% | 94.2% |  |
| COc1cc(NS(=O)(=O)c2ccc(N)cc2)ncn1 | 109% | 102% |  | 107% | 118% | 115% | 105% | 103% | 114% |
| COc1ccc(/C=C2\CS(=O)(=O)C/C(=C\c3ccc(OC)cc3)C2=O)cc1 | -41.2% (active) | -44.8% (active) | -20.2% (active) | 25.4% |  | -66.2% (active) | 48% | 10.5% | 12.3% |
| O=C(/C=C/c1ccco1)c1cccc(Nc2nc(Nc3ccccc3)nc(Nc3ccccc3)n2)c1 | 38.8% | 49.5% | 83.6% | 90.5% |  | 61.8% | 92% | 75.5% | 62.1% |

From PubChem BioAssay (NCI)
